Data taken from PubChem BioAssay AID782 (Emory University Molecular Libraries Screening Center, 2007).
The campaign covered roughly 220,000 compounds. About 800 (0.36%) were called active. This is one part of a sample in which actives are shown more often than they occur.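 The calls were made as follows: active = inhibition above about 30% (limit read from the data); inactive = the rest.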

Molecular target: Eukaryotic translation initiation factor 4E (Mus musculus) + Eukaryotic translation initiation factor 4 gamma 1 (Homo sapiens) (UniProt P63073+Q04637)
Assay: eIF4E–eIF4G protein interaction inhibitors, primary screen, biochemical, uHTS, TR-FRET, eIF4GI fragment (AID 782);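 also: 0% = full FRET control wells and 100% = background wells lacking eIF4GI fragment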
Conditions: TR-FRET eIF4E-eIF4GI(517-606) binding, 2 h; at 21.7 µM; active compounds read high

Chain of Eukaryotic translation initiation factor 4E (Mus musculus) + Eukaryotic translation initiation factor 4 gamma 1 (Homo sapiens) (P63073 whole entry, looked up, the tested form may be a part): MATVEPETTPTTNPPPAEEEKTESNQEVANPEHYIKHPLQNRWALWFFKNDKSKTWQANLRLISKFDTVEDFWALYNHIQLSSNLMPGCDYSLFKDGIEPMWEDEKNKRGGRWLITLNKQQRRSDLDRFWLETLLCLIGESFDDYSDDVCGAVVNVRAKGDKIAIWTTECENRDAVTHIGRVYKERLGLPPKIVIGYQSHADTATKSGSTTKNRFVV
Chain of Eukaryotic translation initiation factor 4E (Mus musculus) + Eukaryotic translation initiation factor 4 gamma 1 (Homo sapiens) (Q04637 whole entry, looked up, the tested form may be a part): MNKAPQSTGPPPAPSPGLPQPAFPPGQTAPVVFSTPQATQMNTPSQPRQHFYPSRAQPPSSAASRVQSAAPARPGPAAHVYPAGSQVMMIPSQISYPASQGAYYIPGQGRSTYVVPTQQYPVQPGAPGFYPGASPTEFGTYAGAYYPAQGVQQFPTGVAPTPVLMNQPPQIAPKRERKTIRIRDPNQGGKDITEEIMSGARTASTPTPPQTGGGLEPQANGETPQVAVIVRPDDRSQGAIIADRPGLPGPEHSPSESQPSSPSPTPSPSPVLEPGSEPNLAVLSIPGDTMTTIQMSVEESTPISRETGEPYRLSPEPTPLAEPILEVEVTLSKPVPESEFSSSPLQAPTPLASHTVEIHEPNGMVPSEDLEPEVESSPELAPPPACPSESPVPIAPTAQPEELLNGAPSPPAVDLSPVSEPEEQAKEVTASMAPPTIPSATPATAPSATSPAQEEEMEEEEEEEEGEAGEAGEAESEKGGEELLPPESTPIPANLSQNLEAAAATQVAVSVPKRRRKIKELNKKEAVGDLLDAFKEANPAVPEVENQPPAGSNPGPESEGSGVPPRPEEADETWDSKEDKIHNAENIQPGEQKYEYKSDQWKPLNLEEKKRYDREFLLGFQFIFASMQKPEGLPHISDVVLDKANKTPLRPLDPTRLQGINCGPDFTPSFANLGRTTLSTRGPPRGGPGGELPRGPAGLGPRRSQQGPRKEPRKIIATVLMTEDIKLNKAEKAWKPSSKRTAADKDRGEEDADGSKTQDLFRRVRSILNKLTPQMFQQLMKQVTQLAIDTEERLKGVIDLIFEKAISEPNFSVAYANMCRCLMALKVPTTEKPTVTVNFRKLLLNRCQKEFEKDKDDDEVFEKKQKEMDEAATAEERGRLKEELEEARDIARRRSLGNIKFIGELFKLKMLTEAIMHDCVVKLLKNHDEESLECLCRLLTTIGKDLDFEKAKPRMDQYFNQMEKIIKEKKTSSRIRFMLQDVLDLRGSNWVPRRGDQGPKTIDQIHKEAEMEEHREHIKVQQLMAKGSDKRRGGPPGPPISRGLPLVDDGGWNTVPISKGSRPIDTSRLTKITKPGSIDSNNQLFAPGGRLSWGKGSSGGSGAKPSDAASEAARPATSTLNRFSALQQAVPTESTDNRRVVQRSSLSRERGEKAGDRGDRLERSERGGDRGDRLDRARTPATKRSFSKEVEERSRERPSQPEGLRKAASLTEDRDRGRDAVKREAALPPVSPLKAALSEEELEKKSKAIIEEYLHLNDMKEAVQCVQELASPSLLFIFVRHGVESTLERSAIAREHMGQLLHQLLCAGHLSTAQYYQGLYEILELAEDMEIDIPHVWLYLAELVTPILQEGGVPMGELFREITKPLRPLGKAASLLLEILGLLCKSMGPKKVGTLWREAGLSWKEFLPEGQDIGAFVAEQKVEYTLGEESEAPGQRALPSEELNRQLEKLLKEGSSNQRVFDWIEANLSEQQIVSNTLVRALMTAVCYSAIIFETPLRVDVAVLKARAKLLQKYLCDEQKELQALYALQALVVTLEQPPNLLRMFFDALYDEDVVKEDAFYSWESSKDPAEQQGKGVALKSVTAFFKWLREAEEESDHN

Compound | inhibition
CCOc1ccc(C2c3[nH]c4ccccc4c3CCN2Cc2cn(CC)nc2C)cc1 (stereo unspecified) | 1.87% (inactive)
COC(=O)c1cc2occc2n1Cc1nc(-c2ccccc2C)oc1C | 4.23% (inactive)
CC1(C)CC(N(Cc2ccccc2)C(=O)Cc2ccccc2)CCO1 (stereo unspecified) | 1.78% (inactive)
Cc1ccc(N(C(=O)c2ccc(CN3CCOCC3)o2)C(C(=O)NCCC(C)C)c2cccs2)c(C)c1 (stereo unspecified) | 3.08% (inactive)
O=C1c2cccc(OCC(=O)N3N=C(c4cccs4)CC3c3ccc(F)cc3)c2CCN1Cc1ccccc1 (stereo unspecified) | 11.7% (inactive)
COC(=O)[C@@H]1C[C@@]2(O)[C@H](O)[C@H](O)[C@H](O)C[C@H]2N1Cc1ccc(C(C)(C)C)cc1 | -5.29% (inactive)
N/C(=N\S(=O)(=O)c1ccc(Cl)cc1)N1CCOCC1 | -0.17% (inactive)
COc1ccc(CCNS(=O)(=O)c2cccc3cccnc23)cc1OC | 4.09% (inactive)
COc1ccccc1NC(=O)CSc1nc2sc(C)c(C)c2c(=O)n1Cc1ccco1 | -13.8% (inactive)
CC(=O)Nc1ccc(/C=N/Nc2ccc(C(=O)c3c(C)cc4ccccn34)cc2[N+](=O)[O-])cc1 | 63.9% (active)
N/C(=N\S(=O)(=O)c1cc(C(F)(F)F)cc(C(F)(F)F)c1)c1cccs1 | 0.14% (inactive)
O=[N+]([O-])c1cc(Cl)cc(/C=N/NC(=S)Nc2cc(S(=O)(=O)N3CCOCC3)ccc2Cl)c1O | 37.9% (active)
C=CCn1c(SCC(=O)Nc2nc3ccccc3s2)nnc1-c1ccccc1O | 6.76% (inactive)
COC(=O)Cc1csc(/N=C/c2c(O)n(-c3cccc(C(F)(F)F)c3)c(=O)c3ccccc23)n1 | 1.31% (inactive)
Fc1c(F)c(C(F)(F)F)c(F)c(F)c1N1CCN(c2ccc3nnc(C(F)(F)F)n3n2)CC1 | 35.1% [fluorescence artefact?] (active)
CCOC(=O)c1cnc2[nH]c3ccccc3n2c1=O | 13.5% (inactive)
C/C(=N\NC(=S)Nc1ccc(C)cc1)c1cc2ccccc2o1 | -0.73% (inactive)
C=CCn1c(N)cc(=O)nc1SCC(=O)Nc1cccc2ccccc12 | 30.1% (active)
Cc1cc2nc3c(=O)n(Cc4ccccc4)c(=O)[nH]c3nc2cc1N | 7.59% (inactive)
CCOc1ccc(/C=N/NC(=O)CSc2ccccn2)cc1O | -2.92% (inactive)
O=C(Cn1cnc2cc([N+](=O)[O-])ccc2c1=O)NC(=O)NCc1ccccc1 | 90.5% (active)
O=C(NNS(=O)(=O)c1ccccc1C(F)(F)F)c1cc2ncc(C(F)(F)F)cc2s1 | 9.76% (inactive)
O=[N+]([O-])c1cccc(-c2nnc3c4ccccc4c4ccccc4n23)c1 | 13.6% (inactive)

Compound | inhibition
Cc1cc(C)nc(Nc2n[nH]c(-c3ccccc3N)n2)n1 | 4.42% (inactive)
CN=C1C=C/C(=N/N=c2\ccn(O)cc2C)C=C1C | 3.23% (inactive)
CCc1nnc(NC(=O)Cc2cccs2)s1 | 28.2% (inactive)
COc1cc(C(=O)OCc2ccc([N+](=O)[O-])cc2)cc(OC)c1OC | -2.12% (inactive)
O=[N+]([O-])C(=c1ccc2c(c1)N1C3=C(CCCC3)CC3CCCCC31N=2)[N+](=O)[O-] (stereo unspecified) | 34.6% (active)
O=C(c1ccc(F)cc1)N1CCCC(c2nc(-c3cccs3)no2)C1 (stereo unspecified) | 3.08% (inactive)
NC(N)=Nc1nc2ccc(Br)cc2c(=O)[nH]1 | -3.42% (inactive)
CC(=O)Nc1cccc(/C(C)=N/NC(=O)c2c(-c3ccccc3Cl)noc2C)c1 | 1.91% (inactive)
O=C(COc1cccc2ccccc12)Nc1cc(S(=O)(=O)N2CCOCC2)ccc1N1CCOCC1 | -0.21% (inactive)
CCCn1c(SCC(=O)Nc2cccc(C(=O)OCC)c2)nnc1-c1ccoc1C | -5.54% (inactive)
CC(=O)c1c(Nc2ccccc2)sc(C(=O)c2ccccc2)c1C | 0.53% (inactive)
O=C(c1ccc(Br)o1)N(c1ccccn1)C1CCCCC1 | 1.85% (inactive)
C=CCn1c(-c2ccc3[nH]c(C)c(C)c3c2)n[nH]c1=S | 31.9% (active)
O=C(Cn1cnc2c(cnn2-c2ccccc2)c1=O)NCc1ccccc1 | -7.03% (inactive)
COc1ccc(CNC(=O)C2CC(c3ccc(C(F)(F)F)cc3)=NO2)cc1 (stereo unspecified) | 0.84% (inactive)
Cc1noc(C)c1CSc1nc2cc(S(=O)(=O)N3CCOCC3)ccc2o1 | 38.2% (active)
C=C1C2C[C@H](O)C(C)(C)[C@@]2(O)[C@H](O)C[C@]23C[C@@](C)(O)[C@H](CC[C@H]12)[C@H]3O (stereo partly specified) | -4.67% (inactive)
CCc1cccc(C)c1NC(=S)N(CCCN1CCN(C)CC1)Cc1cccs1 | -3.86% (inactive)
Cc1cc(C)c2c(c1)cc(C)c1nnc(SCC(=O)Nc3cc(C)on3)n12 | 0.38% (inactive)
FC(F)(F)c1nnc2ccc(N3CCN(c4ccccc4)CC3)nn12 | 0.95% (inactive)
COc1ccc(-n2c(C)cc(C(=O)CN3C(=O)NC4(CCc5ccccc54)C3=O)c2C)cc1 (stereo unspecified) | -11% (inactive)
CCc1ccc(NC(=O)CC2C(=O)NCCN2C(=S)Nc2ccccc2)cc1 (stereo unspecified) | 2.38% (inactive)
COC(=O)Nc1ncc(CN2CCCCC2)s1 | 1.52% (inactive)
